PubChem BioAssay (NCI)
The panel holds about 79,000 compounds, 15% with a hit somewhere; the sample as a whole holds those more often. Unmarked numbers belong to inactive results. Activity calls are given as the source filed them. Rule as the data show it: active = growth inhibition above about 70%; inactive = the rest.

Key:
[1] = NCI Yeast Anticancer Drug Screen. Data for the rad50 strain (AID 155);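 also: 0% = growth of vehicle-only cultures of the same strain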; details: S. cerevisiae rad50 strain growth inhibition, hits give high values
Method in brief: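 Inhibition values express reduced yeast growth in compound-treated cultures relative to vehicle-treated controls.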

[2] = NCI Yeast Anticancer Drug Screen. Data for the mec2-1 strain (AID 157); details: S. cerevisiae mec2-1 strain, hits give high values
Method in brief: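 Using mec2-1 yeast: add compound, measure growth, express inhibition versus vehicle-treated cultures.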

[3] = NCI Yeast Anticancer Drug Screen. Data for the sgs1 mgt1 strain (AID 161);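 also: 0% = growth of cultures given vehicle only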; details: S. cerevisiae sgs1 mgt1 strain, hits give high values
Method in brief: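 Percent growth inhibition was derived by comparing compound-exposed mutant yeast with vehicle-exposed cultures. The strain carries alterations in DNA damage repair.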

[4] = NCI Yeast Anticancer Drug Screen. Data for the cln2 rad14 strain (AID 165);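 also: 0% = growth equal to vehicle treated cultures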; details: S. cerevisiae cln2 rad14 strain, hits give high values
Method in brief: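 Yeast strain cln2 rad14, bearing defects in cell cycle control and DNA repair, serves as the test system; values reflect growth inhibition compared with vehicle.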

[5] = NCI Yeast Anticancer Drug Screen. Data for the bub3 strain (AID 167); details: S. cerevisiae bub3 mutant strain, hits give high values
Method in brief: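 Steps: expose the mutant yeast strain to compound; grow alongside vehicle-treated cultures; measure growth; express inhibition against the vehicle cultures.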

[6] = NCI Yeast Anticancer Drug Screen. Data for the mlh1 rad18 strain (AID 175); details: S. cerevisiae mlh1 rad18 strain growth inhibition, hits give high values
Method in brief: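 Steps: expose repair-defective yeast to compound; measure growth; express inhibition against vehicle-treated controls.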

[7] = at 5.0 µM (retest, dose inferred, filed as 0.5)
[8] = at 50.0 µM (retest, dose inferred, filed as 5.0)

Cc1ccccc1CN(C)CCO
growth inhibition [1, 7]: 0%
growth inhibition [1, 8]: -8%
growth inhibition ([1]; at 50.0 µM): 65.7%
growth inhibition [2, 7]: -1%
growth inhibition [2, 8]: 2%
growth inhibition ([2]; at 50.0 µM): 17.3%
growth inhibition [3, 7]: 2%
growth inhibition [3, 8]: 13%
growth inhibition ([3]; at 50.0 µM): 14.1%
growth inhibition [4, 7]: -8%
growth inhibition [4, 8]: -1%
growth inhibition ([4]; at 50.0 µM): 56.8%
growth inhibition [5, 7]: -5%
growth inhibition [5, 8]: -5%
growth inhibition ([5]; at 50.0 µM): 13.6%
growth inhibition [6, 7]: -5%
growth inhibition [6, 8]: -6%
growth inhibition ([6]; at 50.0 µM): 13.8%

CSC1NNC2(C(=O)N1)c1ccccc1-c1ccccc12 (configuration not stated)
growth inhibition [1, 7]: -2%
growth inhibition [1, 8]: 96% (active)
growth inhibition ([1]; at 50.0 µM): 87.3% (active)
growth inhibition [2, 7]: -15%
growth inhibition [2, 8]: 98% (active)
growth inhibition ([2]; at 50.0 µM): 87.9% (active)
growth inhibition [3, 7]: 2%
growth inhibition [3, 8]: 96% (active)
growth inhibition ([3]; at 50.0 µM): 90.7% (active)
growth inhibition [4, 7]: 9%
growth inhibition [4, 8]: 96% (active)
growth inhibition ([4]; at 50.0 µM): 88.5% (active)
growth inhibition [5, 7]: 13%
growth inhibition [5, 8]: 97% (active)
growth inhibition ([5]; at 50.0 µM): 91.7% (active)
growth inhibition [6, 7]: -1%
growth inhibition [6, 8]: 96% (active)
growth inhibition ([6]; at 50.0 µM): 88.8% (active)

C1=Nc2ccccc2C=Nc2ccccc2C=Nc2ccccc2C=Nc2ccccc21.[Cl-].[Pt+2]
growth inhibition [1, 7]: 55%
growth inhibition [1, 8]: 93% (active)
growth inhibition ([1]; at 50.0 µM): 85% (active)
growth inhibition [2, 7]: 80% (active)
growth inhibition [2, 8]: 97% (active)
growth inhibition ([2]; at 50.0 µM): 82.2% (active)
growth inhibition [3, 7]: 36%
growth inhibition [3, 8]: 89% (active)
growth inhibition ([3]; at 50.0 µM): 76.8% (active)
growth inhibition [4, 7]: 25%
growth inhibition [4, 8]: 69%
growth inhibition ([4]; at 50.0 µM): 60%
growth inhibition [5, 7]: 75% (active)
growth inhibition [5, 8]: 87% (active)
growth inhibition ([5]; at 50.0 µM): 74.7% (active)
growth inhibition [6, 7]: 63%
growth inhibition [6, 8]: 97% (active)
growth inhibition ([6]; at 50.0 µM): 81.4% (active)

O=C1CCS(=O)(=O)c2ccccc21
growth inhibition [1, 7]: 21%
growth inhibition [1, 8]: 100% (active)
growth inhibition ([1]; at 50.0 µM): 91.2% (active)
growth inhibition [2, 7]: -2%
growth inhibition [2, 8]: 99% (active)
growth inhibition ([2]; at 50.0 µM): 65.4%
growth inhibition [3, 7]: 24%
growth inhibition [3, 8]: 99% (active)
growth inhibition ([3]; at 50.0 µM): 57.7%
growth inhibition [4, 7]: 3%
growth inhibition [4, 8]: 94% (active)
growth inhibition ([4]; at 50.0 µM): 36.9%
growth inhibition [5, 7]: 34%
growth inhibition [5, 8]: 99% (active)
growth inhibition ([5]; at 50.0 µM): 33.4%
growth inhibition [6, 7]: 36%
growth inhibition [6, 8]: 99% (active)
growth inhibition ([6]; at 50.0 µM): 64%

COC(=O)c1c2c(cc3c1CC1(Cc4cc5c(c(C)c4C1)CCC5)C3)CCC2 (configuration not stated)
growth inhibition [1, 7]: 15%
growth inhibition [1, 8]: 12%
growth inhibition ([1]; at 50.0 µM): -32.5%
growth inhibition [2, 7]: 6%
growth inhibition [2, 8]: 5%
growth inhibition ([2]; at 50.0 µM): -46.4%
growth inhibition [3, 7]: 9%
growth inhibition [3, 8]: 12%
growth inhibition ([3]; at 50.0 µM): -31.9%
growth inhibition [4, 7]: -4%
growth inhibition [4, 8]: 13%
growth inhibition ([4]; at 50.0 µM): -11.1%
growth inhibition [5, 7]: 14%
growth inhibition [5, 8]: 10%
growth inhibition ([5]; at 50.0 µM): -13.1%
growth inhibition [6, 7]: 12%
growth inhibition [6, 8]: 11%
growth inhibition ([6]; at 50.0 µM): -22.9%

COc1ccc(Cc2cncc3c(O)c(OC)ccc23)cc1O
growth inhibition [1, 7]: -1%
growth inhibition [1, 8]: 44%
growth inhibition ([1]; at 50.0 µM): 80.2% (active)
growth inhibition [2, 7]: 0%
growth inhibition [2, 8]: 50%
growth inhibition ([2]; at 50.0 µM): 69.2%
growth inhibition [3, 7]: -13%
growth inhibition [3, 8]: 50%
growth inhibition ([3]; at 50.0 µM): 39.2%
growth inhibition [4, 7]: 2%
growth inhibition [4, 8]: 14%
growth inhibition ([4]; at 50.0 µM): 59.9%
growth inhibition [5, 7]: -1%
growth inhibition [5, 8]: 21%
growth inhibition ([5]; at 50.0 µM): 86.4% (active)
growth inhibition [6, 7]: 6%
growth inhibition [6, 8]: 49%
growth inhibition ([6]; at 50.0 µM): 89.5% (active)

C/C=C(\C)[C@H](O)C(COCc1ccccc1)NS(=O)(=O)c1ccc(C)cc1 (some centres not stated)
growth inhibition [1, 7]: -5%
growth inhibition [1, 8]: 44%
growth inhibition ([1]; at 50.0 µM): 30.1%
growth inhibition [2, 7]: -3%
growth inhibition [2, 8]: 26%
growth inhibition ([2]; at 50.0 µM): 98.5% (active)
growth inhibition [3, 7]: -7%
growth inhibition [3, 8]: 43%
growth inhibition ([3]; at 50.0 µM): 36.8%
growth inhibition [4, 7]: -2%
growth inhibition [4, 8]: 47%
growth inhibition ([4]; at 50.0 µM): 22.6%
growth inhibition [5, 7]: -3%
growth inhibition [5, 8]: 51%
growth inhibition ([5]; at 50.0 µM): 97.5% (active)
growth inhibition [6, 7]: -4%
growth inhibition [6, 8]: 36%
growth inhibition ([6]; at 50.0 µM): 58.5%

COc1ccc(N=Nc2ccc3oc(=O)c(C(=O)Nc4ccc(OC)cc4)cc3c2)cc1
growth inhibition [1, 7]: 24%
growth inhibition [1, 8]: 97% (active)
growth inhibition ([1]; at 50.0 µM): 94.8% (active)
growth inhibition [2, 7]: 14%
growth inhibition [2, 8]: 97% (active)
growth inhibition ([2]; at 50.0 µM): 95.3% (active)
growth inhibition [3, 7]: 14%
growth inhibition [3, 8]: 98% (active)
growth inhibition ([3]; at 50.0 µM): 95.5% (active)
growth inhibition [4, 7]: 26%
growth inhibition [4, 8]: 94% (active)
growth inhibition ([4]; at 50.0 µM): 94.3% (active)
growth inhibition [5, 7]: -25%
growth inhibition [5, 8]: 92% (active)
growth inhibition ([5]; at 50.0 µM): 95.3% (active)
growth inhibition [6, 7]: 36%
growth inhibition [6, 8]: 97% (active)
growth inhibition ([6]; at 50.0 µM): 95.1% (active)

CC(=O)O[C@@H]1CC(C)C2CC2C2=C(C(O)OC2O)[C@@H]1C(C)CCC=C(C)C (some centres not stated)
growth inhibition [1, 7]: 19%
growth inhibition [1, 8]: 98% (active)
growth inhibition ([1]; at 50.0 µM): 91.9% (active)
growth inhibition [2, 7]: 92% (active)
growth inhibition [2, 8]: 99% (active)
growth inhibition ([2]; at 50.0 µM): 93.7% (active)
growth inhibition [3, 7]: 25%
growth inhibition [3, 8]: 98% (active)
growth inhibition ([3]; at 50.0 µM): 93% (active)
growth inhibition [4, 7]: 86% (active)
growth inhibition [4, 8]: 98% (active)
growth inhibition ([4]; at 50.0 µM): 90% (active)
growth inhibition [5, 7]: 99% (active)
growth inhibition [5, 8]: 98% (active)
growth inhibition ([5]; at 50.0 µM): 92.4% (active)
growth inhibition [6, 7]: 78% (active)
growth inhibition [6, 8]: 98% (active)
growth inhibition ([6]; at 50.0 µM): 91.5% (active)
